# From PubChem BioAssay AID504332 (National Center for Advancing Translational Sciences (NCATS), 2011)
# Among all 350,000 compounds or so, about 31,000 (8.9%) were called active. About 15% were inconclusive and are not listed. What follows is part of a selection rich in actives, with near analogues and random picks from the rest. A call without a number means that no potency is given here. A number with no mark means an inactive call. Calls come from the whole dose curve; as a rule, active = well fitted inhibition curve with a large enough effect; inconclusive = small, poorly fitted or top-dose-only effect; inactive = no such curve, though single readings can be large or run the other way.
# Molecular target: Histone-lysine N-methyltransferase EHMT2 (Homo sapiens) (UniProt Q96KQ7)
# Sequence (Q96KQ7 913-1193 limits assumed): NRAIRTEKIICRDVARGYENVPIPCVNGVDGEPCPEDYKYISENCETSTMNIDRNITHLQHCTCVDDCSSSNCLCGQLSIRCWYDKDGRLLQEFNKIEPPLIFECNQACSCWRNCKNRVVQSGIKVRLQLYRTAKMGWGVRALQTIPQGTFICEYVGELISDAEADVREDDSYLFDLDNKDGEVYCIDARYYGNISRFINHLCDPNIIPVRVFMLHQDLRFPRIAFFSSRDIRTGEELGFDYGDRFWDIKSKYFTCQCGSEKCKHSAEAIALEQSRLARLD
# Assay: qHTS Assay for Inhibitors of Histone Lysine Methyltransferase G9a; note: nearly all actives have a fitted effect of over 75% in size
# Conditions: G9a H3K9 monomethylation, AlphaScreen, 2 h; series mostly up to 59 µM
# Procedure, shortened: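 Compounds were preincubated with 20 nM G9a for 15 min, after which biotinylated H3K9 peptide (500 nM) and SAM (20 uM) started a 2 h room-temperature reaction. Monomethylated product was quantified by antibody-based AlphaScreen chemiluminescence.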
# Potency is the fitted concentration of half-maximal effect.
SMILES,"activity, negative = inhibition",Potency
COc1ccc(-c2cc(-c3nc(-c4cc(OC)c(OC)c(OC)c4)no3)[nH]n2)c(OC)c1,,inactive
CC(O)c1ccc(OCCN(C)c2ccccn2)cc1 (centres undefined),-1.26% [at 2.33 µM],
CCOC(=O)CSc1nnc(-c2ccco2)n1C,-7.88% [at 102 µM],
COc1ccc(CNc2ncnc3ccccc23)cc1,,inactive
COc1cccc(-n2cc3c(c2-c2ccccc2)c(=O)n(C)c(=O)n3C)c1,,25.1 µM (active)
O=C(CNC(=O)c1ccccc1F)c1ccc(Br)cc1,,inactive
CCCCC[C@H]1CN(C2CCCCC2)C(=O)[C@@H]1CC(=O)NCc1ccc(OC)cc1,,inactive
CC(C)S(=O)(=O)c1oc(-c2ccc(F)cc2)nc1S(=O)(=O)c1ccc(F)cc1,,inactive
COc1ccc(CCNC(=O)c2ccc3c(c2)nc(C)n3-c2ccc(Br)cc2)cc1OC,,inactive
OC(CNCCc1ccc(Cl)cc1Cl)COc1ccccc1 (centres undefined),,25.1 µM (active)
CCOc1c(CNCc2ccc(C(=O)O)cc2)cccc1OC,,inactive
COc1cccc(/C=N\NC(=O)C2=NNC(=O)C2C)c1O (centres undefined),,inactive
COC(=O)c1ccc(COC(=O)c2cnc(Cl)c(Cl)c2)cc1,,inactive
CCOC(=O)c1ccc(Nc2cc(C)nc3nc(C)nn23)cc1,,79.4 µM (active)
CC(C)(C)OC(=O)N1CCC(c2c(C(=O)N3CCN(c4cccc(Cl)c4)CC3)cnn2-c2cccc(Cl)c2)CC1,,inactive
COC(=O)CN1C(=O)[C@H]2[C@@H](/C=C/c3ccccc3)N3C(=O)CN(Cc4ccccc4)C(=O)[C@@]3(Cc3ccccc3)[C@H]2C1=O,,inactive
O=C(CN(CC1CCCO1)C(=O)CNS(=O)(=O)c1ccc(Cl)cc1)NCc1ccccc1 (centres undefined),,inactive
Cc1c(NC(=O)C(C)Oc2cccc(Cl)c2)c(=O)n(-c2ccccc2)n1C (centres undefined),,inactive
COc1cccc(N2CC(NC(=O)c3ccc4ccccc4c3)CC2=O)c1 (centres undefined),,inactive
COCCCC1CCN(C(=O)C2CCC(=O)N(C3CCCCCC3)C2)CC1 (centres undefined),11.5% [at 102 µM],
O=C(COc1ccccc1Cl)Nc1ccccc1C(=O)NC1CC1,,inactive
CC(C)C(=O)N1CCN(CCN=CC2=C(O)CC(c3ccco3)CC2=O)CC1 (centres undefined),,50.1 µM (active)

SMILES,"activity, negative = inhibition",Potency
Cc1ccc2oc(=O)c3cnn(CC(=O)N4CCN(c5cccc(Cl)c5)CC4)c3c2c1,,inactive
CCOc1ccc(NC(=O)CCc2c(C)nn(-c3ccc(N4CCCC4)nn3)c2C)cc1,,inactive
CCCCn1c(N)c(N(CC(C)C)C(=O)c2ccc(-n3c(C)ccc3C)cc2)c(=O)[nH]c1=O,,56.2 µM (active)
CCc1ccc2nc(N(CCCN(C)C)C(=O)c3ccc4c(c3)OCCO4)sc2c1,,inactive
N#CC1=C(N)Oc2n[nH]c(CSc3ccccc3)c2C12C(=O)Nc1ccccc12 (centres undefined),,inactive
COc1ccc(CNC(=O)C2=Cc3cccc(OC)c3OC2)cc1OC,,inactive
CCOC(=O)N1CCN(C(=O)CSc2nc(=O)n3cccc(C)c3n2)CC1,,inactive
CNC(=S)NNC(=O)c1ccc(N(C)C)cc1,,inactive
Cc1ccc(Cl)cc1NC(=O)Cc1ccc(-n2c(C)nc3cccnc32)cc1,,inactive
Cc1ccc(C)n1-c1nnc(N2CCC(C(=O)NCc3ccccc3Cl)CC2)s1,,inactive
COc1ccc(-c2nc3ccccc3n2CCC(C)C)cc1OC,-2.19% [at 102 µM],
CCN(Cc1ccccc1)S(=O)(=O)c1cc2c3c(c1)CCN3C(=O)CC2,,inactive
COCCN(CCOC)c1nc(N)c2c(N)nc3c(c2c1C#N)CC(=O)N3Cc1ccc(Cl)cc1,,17.8 µM (active)
CCN(CC)S(=O)(=O)c1ccc(Cl)c(C(=O)NC(C)C(c2cccs2)N2CCCC2)c1 (centres undefined),,inactive
C/C(Cn1nnc2ccccc21)=N\OC(=O)c1cc(F)c(F)cc1Cl,,inactive
CC(C)n1ncc2c(C(=O)NCc3ccccc3CN(C)C)cc(C3CC3)nc21,,inactive
Cc1ccc(C2CCN(C(=O)c3cnn(-c4ccccc4Cl)c3C3CCN(C(=O)OC(C)(C)C)CC3)C2)cc1 (centres undefined),,inactive
Nc1nnc(SCn2nnc3ccccc3c2=O)s1,,28.2 µM (active)
O=C(c1ccc(Cl)c([N+](=O)[O-])c1)N1CCN(c2ccccc2)CC1,-43.7% [at 102 µM],
Cc1ccccc1OCC(=O)Nc1ccc(S(=O)(=O)N2CCOCC2)cc1,,inactive
COc1cccc(CNC(=O)C(NS(=O)(=O)c2ccc3nc(C)sc3c2)C(C)C)c1 (centres undefined),,inactive
COc1ccc2oc(=O)cc(CN3CCOCC3)c2c1,20.4% [at 0.501 µM],

SMILES,"activity, negative = inhibition",Potency
CC(=O)c1ccc(NC(c2ccc(F)cc2)c2nnc(-c3ccccc3)o2)cc1 (centres undefined),,inactive
Cc1ccc2c(c1)c1c(c(=O)n(-c3ccccc3)c(=O)n1CC(=O)c1ccc(Cl)cc1)n2C,,inactive
Nn1c(SCC(=O)NC2CCCC2)nnc1-c1ccccc1F,,50.1 µM (active)
O=C(COc1ccc(Cl)cc1)Nc1ccccc1OCc1cc(=O)n2ccccc2n1,,inactive
O=c1c(-c2ccccc2)cnc2n1CCS2,20.8% [at 12.7 µM],
CCn1c(Cc2ccc(OC)cc2)nnc1SCC(=O)Nc1ccc(N2CCOCC2)cc1,,inactive
Cc1cccc2sc(N(CCCN(C)C)C(=O)CCS(=O)(=O)c3ccccc3)nc12,,22.4 µM (active)
COc1cc(C(=O)Nn2c(CC(C)C)nc3ccccc3c2=O)cc(OC)c1OC,,inactive
O=C(O)c1ccccc1-c1ccccc1C(=O)NCCc1ccccc1,15.9% [at 102 µM],
CCOc1cc(CNC(=O)c2sc3ncnc(N(C)C4CCCCC4)c3c2C)ccc1OC,,inactive
O=C(N/N=C/C=C/c1ccco1)c1cccs1,,12.6 µM (active)
O=C(NCC1CCCO1)c1ccc(S(=O)(=O)Nc2ccc(F)cc2)cc1 (centres undefined),,inactive
Cc1cc(C)n(S(=O)(=O)c2cccc([N+](=O)[O-])c2)n1,,inactive
Cc1nnc(SCC(N)=O)n1CC1CCCO1 (centres undefined),-0.186% [at 2.33 µM],
COc1ccccc1N1CCN(c2ccc(=O)n(CC(=O)NCc3ccc(OC(C)C)cc3)n2)CC1,,inactive
Cc1cc(C)cc(NC(=O)CN2C(=O)c3ccccc3C2=O)c1,30% [at 102 µM],
O=C(N/N=C/c1cccc(OCc2ccccc2)c1)c1ccc(Br)o1,-46.5% [at 102 µM],
CC(C)Cc1nnc(NC(=O)CCc2ccccc2)s1,,35.5 µM (active)
O=C(O)CCc1nc2cc(Cl)ccc2n(Cc2ccccc2)c1=O,,50.1 µM (active)
CCCCSCCCNC(=O)C1CCC(CNS(=O)(=O)c2ccc(NC(C)=O)cc2)CC1 (centres undefined),,inactive
